Data from PubChem BioAssay AID504400 (The Scripps Research Institute Molecular Screening Center, 2011).
Unmarked numbers belong to inactive results. No rule for the calls is given here.

Test system: Rolipram
Test: CYP450 and receptor off-target profile – biochemical, Ricerca HitProfilingScreen, selectivity assay for S1P4 agonist project, late-stage follow-up (AID 504400)
Settings: Ricerca radioligand binding/enzyme panel plus CYP450, at 10 µM, hits give high values

Clc1ccc(OCCOc2ccc(Br)nc2Br)c(Cl)c1
inhibition: -3%
